Reference: PubChem BioAssay (NCI)
About 79,000 compounds went through this panel and 15% of them were active in at least one assay; those are over-represented in the sample as a whole. Unmarked numbers belong to inactive results. Calls of active or inactive are those of the source. No stated cut-off is given here; in the data, active means growth inhibition above about 70%; inactive means the rest.

Assay: NCI Yeast Anticancer Drug Screen. Data for the cln2 rad14 strain (AID 165);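 further: 0% = growth equal to vehicle treated cultures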
Details: S. cerevisiae cln2 rad14 strain, at 5.0 µM (retest, dose inferred, filed as 0.5), stronger effect = higher value
Method in brief: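 Yeast strain cln2 rad14, bearing defects in cell cycle control and DNA repair, serves as the test system; values reflect growth inhibition compared with vehicle.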
`CCOC(=O)c1ccc([N+](=O)[O-])o1` showed a growth inhibition of -1%.
`O=C(NCCc1c(-c2ccccc2)[nH]c2ccccc12)C(F)(F)F` showed a growth inhibition of -2%.
`CC(C)OC(=O)c1ccc(NCc2cc(O)ccc2O)cc1Cl` gave a growth inhibition of 63%.
For `c1cc[c]([Sn]([NH]c2ncnc3[nH]cnc23)([NH]c2ncnc3[nH]cnc23)[c]2ccccc2)cc1`, the growth inhibition was -2%.
Work on `CCCCCCCCCCCCCCCCCC(=O)OCC(COC(=O)CCCN)OC(=O)CCCN` (configuration not stated) yielded a growth inhibition of 5%.
`CCCCN(CCCC)CCC(O)(c1ccc(OC)c2ccccc12)C(O)(CCN(CCCC)CCCC)c1ccc(OC)c2ccccc12` (configuration not stated) gave a growth inhibition of 35%.
For `CC(C)(C)c1ccc(OC(=O)Nc2ccc(Cl)cc2[N+](=O)[O-])c(Br)c1`, the growth inhibition was 3%.
Compound `O=[N+]([O-])c1ccc(NSc2ccccc2)cc1` has a growth inhibition of 21%.
Compound `COC(=O)CCC(NC(=S)N/N=C/c1ccccn1)C(=O)OC` (configuration not stated) has a growth inhibition of -11%.
For `O=C(Nc1ccccc1)OCCc1ccc(Br)cc1`, the growth inhibition was 1%.
`Cc1[nH]c2ccccc2c1/C=C1\C(=O)C2CCC1C2` (configuration not stated) showed a growth inhibition of -4%.
`O=[N+]([O-])c1ccc2c(c1)OCO2` showed a growth inhibition of 1%.
In the case of `CC(CO)[C@H]1OC(=O)C=C2[C@@]13O[C@@H]3[C@H]1OC(=O)[C@@]3(C)[C@H]4O[C@H]4C[C@@]2(C)[C@@H]13` (some centres not stated), the growth inhibition is reported as 59%.
Work on `Cc1cc(C)nc(/C=C/c2ccc(/C=C/c3cc(C)cc(C)n3)cc2)c1` yielded a growth inhibition of -4%.
In the case of `O=C1C=CC(=O)N1c1cccc(F)c1`, the growth inhibition is reported as 82% (active).
`COc1ccc(C(=O)C(CN2CCCC2)CN2CCCC2)cc1` showed a growth inhibition of 2%.
`O=C1NN(C2=NNC3(C(=O)N2)c2ccccc2-c2ccccc23)C(c2ccccc2)=N/C1=C/c1ccc(O)cc1` gave a growth inhibition of -6%.
For `CCN(CC)CCCNc1ncc(C)c2c1c1ccc3c(O)cccc3c1n2C`, the growth inhibition was 8%.
In the case of `O=C1SCCN1/N=C/c1ccc([N+](=O)[O-])o1`, the growth inhibition is reported as 2%.
Work on `CC(C)(C)C1=NC(=S)SC2=NC(=O)C3(NN21)c1ccccc1-c1ccccc13` yielded a growth inhibition of -10%.
Compound `Clc1ccc2oc(N3CCCCC3)nc2c1` has a growth inhibition of 2%.
For `Cc1ccnc(NC(c2ccccc2)c2ccc3cccnc3c2O)c1` (configuration not stated), the growth inhibition was -7%.
For `CC(=O)N(C1=C(Cl)C(=O)c2ccccc2C1=O)c1ccc(Cl)cc1`, the growth inhibition was 95% (active).
For `CSc1cc(C(=O)O)nc(N)n1`, the growth inhibition was 8%.
Work on `COc1ccc([C@H]2c3cc4c(cc3OC(O)(CO)[C@H]2C(=O)O)OCO4)c(OC)c1` (some centres not stated) (tested in a mixture with another compound) yielded a growth inhibition of 0%.
Work on `CC(C)C(C)OC(=O)Nc1cccc(O)c1` (configuration not stated) yielded a growth inhibition of -50%.
In the case of `O=C(CC1(O)C(=O)Nc2c(Cl)ccc(Cl)c21)c1ccc(Cl)cc1Cl` (configuration not stated), the growth inhibition is reported as -6%.
For `CCOC1(OCC)Oc2c(Cl)c(Cl)c(Cl)c(Cl)c2OC1(OCC)OCC`, the growth inhibition was 16%.
With `CCN(CC)CC(C)(C)C(=O)/C=C/c1ccc(Cl)c(Cl)c1` the growth inhibition was 4%.
In the case of `O=c1c(NO)c([N+](=O)[O-])cnn1-c1ccccc1`, the growth inhibition is reported as 13%.
`O=C(Cl)c1cc(-c2ccc(Cl)cc2)nc2c(Cl)cccc12` gave a growth inhibition of 3%.
Compound `COC/C=N/Nc1ccc([N+](=O)[O-])cc1` has a growth inhibition of 46%.
`Cn1c(N)c(NC(=O)CCl)c(=O)n(C)c1=O` gave a growth inhibition of 1%.
`CCOC(=O)C(C)(c1c(C)[nH]c2ccccc12)c1c(C)[nH]c2ccccc12` showed a growth inhibition of 4%.

Same assay, conditions: S. cerevisiae cln2 rad14 strain, at 50.0 µM (retest, dose inferred, filed as 5.0), stronger effect = higher value
Compound `CCOC(=O)c1ccc([N+](=O)[O-])o1` has a growth inhibition of 11%.
With `CC(C)OC(=O)c1ccc(NCc2cc(O)ccc2O)cc1Cl` the growth inhibition was 100% (active).
For `c1cc[c]([Sn]([NH]c2ncnc3[nH]cnc23)([NH]c2ncnc3[nH]cnc23)[c]2ccccc2)cc1`, the growth inhibition was 73% (active).
In the case of `CCCCCCCCCCCCCCCCCC(=O)OCC(COC(=O)CCCN)OC(=O)CCCN` (configuration not stated), the growth inhibition is reported as 96% (active).
In the case of `CCCCN(CCCC)CCC(O)(c1ccc(OC)c2ccccc12)C(O)(CCN(CCCC)CCCC)c1ccc(OC)c2ccccc12` (configuration not stated), the growth inhibition is reported as 99% (active).
Compound `CC(C)(C)c1ccc(OC(=O)Nc2ccc(Cl)cc2[N+](=O)[O-])c(Br)c1` has a growth inhibition of 7%.
In the case of `O=[N+]([O-])c1ccc(NSc2ccccc2)cc1`, the growth inhibition is reported as 99% (active).
Work on `COC(=O)CCC(NC(=S)N/N=C/c1ccccn1)C(=O)OC` (configuration not stated) yielded a growth inhibition of 33%.
With `O=C(Nc1ccccc1)OCCc1ccc(Br)cc1` the growth inhibition was -2%.
`Cc1[nH]c2ccccc2c1/C=C1\C(=O)C2CCC1C2` (configuration not stated) gave a growth inhibition of 38%.
For `O=[N+]([O-])c1ccc2c(c1)OCO2`, the growth inhibition was 0%.
For `CC(CO)[C@H]1OC(=O)C=C2[C@@]13O[C@@H]3[C@H]1OC(=O)[C@@]3(C)[C@H]4O[C@H]4C[C@@]2(C)[C@@H]13` (some centres not stated), the growth inhibition was 98% (active).
Compound `Cc1cc(C)nc(/C=C/c2ccc(/C=C/c3cc(C)cc(C)n3)cc2)c1` has a growth inhibition of -11%.
For `O=C1C=CC(=O)N1c1cccc(F)c1`, the growth inhibition was 99% (active).
Compound `COc1ccc(C(=O)C(CN2CCCC2)CN2CCCC2)cc1` has a growth inhibition of 54%.
`O=C1NN(C2=NNC3(C(=O)N2)c2ccccc2-c2ccccc23)C(c2ccccc2)=N/C1=C/c1ccc(O)cc1` showed a growth inhibition of 21%.
`CCN(CC)CCCNc1ncc(C)c2c1c1ccc3c(O)cccc3c1n2C` gave a growth inhibition of 8%.
Work on `O=C1SCCN1/N=C/c1ccc([N+](=O)[O-])o1` yielded a growth inhibition of 68%.
Compound `CC(C)(C)C1=NC(=S)SC2=NC(=O)C3(NN21)c1ccccc1-c1ccccc13` has a growth inhibition of 45%.
For `Clc1ccc2oc(N3CCCCC3)nc2c1`, the growth inhibition was 6%.
In the case of `Cc1ccnc(NC(c2ccccc2)c2ccc3cccnc3c2O)c1` (configuration not stated), the growth inhibition is reported as 95% (active).
With `CC(=O)N(C1=C(Cl)C(=O)c2ccccc2C1=O)c1ccc(Cl)cc1` the growth inhibition was 99% (active).
For `CSc1cc(C(=O)O)nc(N)n1`, the growth inhibition was -1%.
`COc1ccc([C@H]2c3cc4c(cc3OC(O)(CO)[C@H]2C(=O)O)OCO4)c(OC)c1` (some centres not stated) (tested in a mixture with another compound) gave a growth inhibition of 35%.
Work on `CC(C)C(C)OC(=O)Nc1cccc(O)c1` (configuration not stated) yielded a growth inhibition of -54%.
Compound `O=C(CC1(O)C(=O)Nc2c(Cl)ccc(Cl)c21)c1ccc(Cl)cc1Cl` (configuration not stated) has a growth inhibition of -6%.
For `CCOC1(OCC)Oc2c(Cl)c(Cl)c(Cl)c(Cl)c2OC1(OCC)OCC`, the growth inhibition was 97% (active).
In the case of `CCN(CC)CC(C)(C)C(=O)/C=C/c1ccc(Cl)c(Cl)c1`, the growth inhibition is reported as 97% (active).
Work on `O=c1c(NO)c([N+](=O)[O-])cnn1-c1ccccc1` yielded a growth inhibition of 31%.
In the case of `O=C(Cl)c1cc(-c2ccc(Cl)cc2)nc2c(Cl)cccc12`, the growth inhibition is reported as 99% (active).
With `COC/C=N/Nc1ccc([N+](=O)[O-])cc1` the growth inhibition was 98% (active).
`Cn1c(N)c(NC(=O)CCl)c(=O)n(C)c1=O` showed a growth inhibition of 2%.
In the case of `CCOC(=O)C(C)(c1c(C)[nH]c2ccccc12)c1c(C)[nH]c2ccccc12`, the growth inhibition is reported as 95% (active).
